The campaign covered roughly 310,000 compounds. About 14,000 (4.5%) showed an effect of 50% or more. The effect is printed as a negative number. The sample holds strong results, similar compounds and a random draw of the others, so the mix is not that of the screen.

Consider 86 molecules from article PMC4336329 (PLoS ONE, 2015).
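Further: peak tail current of the secondary pulse compared with the same well before compound.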

In the assay the target is human ether-à-go-go-related gene (hERG) potassium channel (human, UniProt Q12809). As to the kind of experiment: primary screen, population patch clamp on CHO cells stably expressing hERG; higher = less effect of the substance.
Sequence of human ether-à-go-go-related gene (hERG) potassium channel (Q12809 whole entry, looked up): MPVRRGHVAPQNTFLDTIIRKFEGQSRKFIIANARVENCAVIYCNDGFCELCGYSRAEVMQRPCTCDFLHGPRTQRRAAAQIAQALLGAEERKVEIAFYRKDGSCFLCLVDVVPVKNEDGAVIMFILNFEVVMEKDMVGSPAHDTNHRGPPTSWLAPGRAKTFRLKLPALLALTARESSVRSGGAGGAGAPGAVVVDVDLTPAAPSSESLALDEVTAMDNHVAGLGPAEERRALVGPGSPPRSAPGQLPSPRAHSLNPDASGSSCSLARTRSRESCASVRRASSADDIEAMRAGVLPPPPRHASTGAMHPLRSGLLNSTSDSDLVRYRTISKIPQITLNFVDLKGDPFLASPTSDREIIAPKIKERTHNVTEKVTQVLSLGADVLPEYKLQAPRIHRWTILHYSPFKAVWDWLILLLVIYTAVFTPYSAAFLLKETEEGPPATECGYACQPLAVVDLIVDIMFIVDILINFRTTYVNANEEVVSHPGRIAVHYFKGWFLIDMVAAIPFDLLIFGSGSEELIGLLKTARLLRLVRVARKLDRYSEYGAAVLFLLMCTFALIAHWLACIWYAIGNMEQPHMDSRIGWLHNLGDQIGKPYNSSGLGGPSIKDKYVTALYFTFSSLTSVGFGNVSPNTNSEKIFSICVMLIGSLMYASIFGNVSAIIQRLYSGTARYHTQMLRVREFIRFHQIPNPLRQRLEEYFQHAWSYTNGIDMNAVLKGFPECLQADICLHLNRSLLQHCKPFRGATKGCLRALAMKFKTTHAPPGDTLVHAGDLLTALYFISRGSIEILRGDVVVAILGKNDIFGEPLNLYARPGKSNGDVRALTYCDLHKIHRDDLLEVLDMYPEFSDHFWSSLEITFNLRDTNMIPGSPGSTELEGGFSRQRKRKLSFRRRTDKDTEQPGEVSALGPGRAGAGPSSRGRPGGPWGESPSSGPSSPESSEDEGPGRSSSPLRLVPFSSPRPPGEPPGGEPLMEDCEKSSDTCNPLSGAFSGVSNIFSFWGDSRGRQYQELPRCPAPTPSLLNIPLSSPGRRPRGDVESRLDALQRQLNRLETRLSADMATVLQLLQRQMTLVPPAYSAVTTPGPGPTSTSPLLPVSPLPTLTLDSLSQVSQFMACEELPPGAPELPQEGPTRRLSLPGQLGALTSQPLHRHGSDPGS
As to `CCC1=C([N+](=O)[O-])C(c2ccc3c(c2)OCO3)NC(=O)N1` (centres unmarked), the “hERG current change (%, negative = inhibition) at 10uM” value was determined as 16%.
As for `CCN(CC)CCn1c2c(c(SCC(=O)Nc3ccccc3Cl)nc1=O)CCCC2`, the “hERG current change (%, negative = inhibition) at 10uM” value is -55.6%.
Turning to `COCCNC(=O)CCn1nc(-c2ccc(C)cc2)ccc1=O`, the “hERG current change (%, negative = inhibition) at 10uM” value was -34.4%.
In the case of `Cc1ccc(N(C(=O)c2ccc(S(=O)(=O)N3CCOCC3)cc2)C2C=CS(=O)(=O)C2)cc1` (centres unmarked) it was 3.58%; in that of `Cc1cc(C)cc(NC(=O)N2CCN(Cc3ccc4c(c3)OCO4)CC2)c1`, -59%; in that of `CCCn1cc(CN2CCC(C(=O)Nc3cccc(-c4cscn4)c3)CC2)c(C)n1`, -45.3%.
In the case of `c1ccc2c(c1)Nc1cc3ccccc3cc1S2` it was 8.83%.
The result for `Cc1oc(CC(C)C)cc1C(=O)Nc1cccc2ccccc12` reads -58.8%.
Take `CC1=C/C(=N\NC(=O)c2ccc(O)cc2)CC1`: the “hERG current change (%, negative = inhibition) at 10uM” value is 20.8%.
The result for `Cc1cc(OCCN2CCCCCC2)ccc1[N+](=O)[O-].O=C(O)C(=O)O` reads -46.2%; that for `CCOc1ccccc1N1CCN(Cc2cccc(OC)c2O)CC1`, -25.8%.
For the molecule `O=[N+]([O-])c1cc(S(=O)(=O)C(F)(F)F)ccc1NCC1CCCO1` (centres unmarked), the “hERG current change (%, negative = inhibition) at 10uM” value is reported as 16.5%.
With `CCNC(=S)Nc1ccc(Cc2nc3ccccc3[nH]2)cc1`, the “hERG current change (%, negative = inhibition) at 10uM” value is 9.19%.
The result for `CCOc1ccc(NC(=O)c2c(NC(=O)CN3CCN(C)CC3)sc3c2CCC3)cc1` reads -72.7%; that for `O=C(O)C1CC(=O)N(CCc2ccc(F)cc2)C1` (centres unmarked), -8.39%.
For the molecule `CC1CC(C)CN(C(=S)SCc2nc(N)nc(Nc3ccccc3)n2)C1` (centres unmarked), the “hERG current change (%, negative = inhibition) at 10uM” value is -6.04%.
The result for `COC(=O)C1(Cc2cc(-c3ccc(Cl)cc3)no2)CCN(C(=O)OC(C)(C)C)CC1` reads -22.8%.
In the case of `Cc1cc(C)c2cc(C#N)c(NCCOC(=O)c3ccccc3C)nc2c1` it was -54.8%; in that of `COc1cc(NS(=O)(=O)c2ccc(N/C=C(\C=O)c3nc4cc(Cl)ccc4o3)cc2)nc(OC)n1`, -2.34%.
The result for `COc1ccc2cc(CN(CCc3ccccc3)Cc3nnnn3CC3CCCO3)c(=O)[nH]c2c1` (centres unmarked) reads -31.3%; that for `CCCCN1C(=O)C(O)=C(C(C)=O)C1c1ccccc1` (centres unmarked), 11%.
Take `COc1ccccc1CCCNC(=O)C1CCC(=O)N(Cc2ccccc2F)C1` (centres unmarked): the “hERG current change (%, negative = inhibition) at 10uM” value is listed as -1.76%.
On to `COc1cccc(CN2CCN(C(c3ccccc3)c3ccccc3)CC2)c1O.O=C(O)C(=O)O`, for which the “hERG current change (%, negative = inhibition) at 10uM” value is recorded as -64.5%.
In the case of `CCOC(=O)C1CCN(C(=O)C(=O)Nc2ccc3nc4n(c(=O)c3c2)CCCCC4)CC1` it was 1.99%; in that of `COc1ccc(N2CCN(C(=O)c3ccc(CS(=O)Cc4ccc(C)cc4)o3)CC2)cc1` (centres unmarked), -18.3%; in that of `COc1ccccc1C1Nc2cccc3cccc(c23)N1`, -50.7%.
For `Cc1ccc(S(=O)(=O)NCCC(=O)N2CCN(C/C=C/c3ccccc3)CC2)cc1`, the “hERG current change (%, negative = inhibition) at 10uM” value is -49.5%.
As to `O=C(CCCn1ncn2c(cc3occc32)c1=O)NCc1cccc(Cl)c1`, the “hERG current change (%, negative = inhibition) at 10uM” value is -61.3%.
The result for `CCN1CCCC1CN(Cc1cc2ccc(C)cc2[nH]c1=O)C(=S)Nc1ccc(F)cc1` (centres unmarked) reads -78.5%; that for `CCOC(=O)C1=C(C)NC(=O)CC1c1ccccc1` (centres unmarked), -0.777%.
For `O=C(CCN1CCN(c2ccc(Cl)cc2)CC1)Nc1nccs1`, the “hERG current change (%, negative = inhibition) at 10uM” value is -13.3%.
The result for `CCOc1ccc(NC(=O)NCCCn2c(C)nc3cc(C)c(C)cc32)cc1` reads -55.5%; that for `Cl.O=C(c1ccc(F)cc1)C(CCCCCC(CN1CCOCC1)C(=O)c1ccc(F)cc1)CN1CCOCC1` (centres unmarked), -86.8%.
Take `Cc1cc(N(C)C)nc(Nc2ccccc2)n1`: the “hERG current change (%, negative = inhibition) at 10uM” value was -56.8%.
The result for `C=CCNC(=O)c1onc(CSc2ccc(F)c(F)c2)c1C(=O)O` reads 22.4%.
Take `CC(C)C(=O)Nc1cccc(NC(=O)c2cccc(F)c2)c1`: the “hERG current change (%, negative = inhibition) at 10uM” value was found to be 5.16%.
Regarding `COc1ccc(NS(=O)(=O)c2ccc(N3CCOCC3)c(NC(=O)c3ccco3)c2)cc1`, the “hERG current change (%, negative = inhibition) at 10uM” value is on record as 30.3%.
Consider `O=C(CSc1nc2cc([N+](=O)[O-])ccc2n1-c1ccc(F)cc1)NC1CCS(=O)(=O)C1` (centres unmarked), for which the “hERG current change (%, negative = inhibition) at 10uM” value was -52.6%.
In the case of `COc1ccc(CC(=O)N2CCc3cc(OC)c(OC)cc3C2C)c(OC)c1` (centres unmarked) it was -6.22%; in that of `O=C(NC(=C(Cl)Cl)S(=O)(=O)c1ccc(Cl)cc1)c1ccccc1`, 3.23%; in that of `O=C(CCc1nnc2ccc(NCc3ccccc3Cl)nn12)N1CCC2(CC1)OCCO2`, -67.7%.
In the case of `Cc1cc(C)c2sc(NC(=O)C3=COCCO3)nc2c1` it was -11.6%; in that of `CC(=O)Nc1ccc(SCC(=O)Nc2oc(C)c3c(C)n[nH]c(=O)c23)cc1`, 8.72%; in that of `CCCN1C2=C(C(=O)CCC2)C(c2ccc(O)c(Br)c2)C2=C1CCCC2=O`, -18.1%.
Turning to `Cc1ccc2[nH]c(=O)c(CN(CCCN(C)C)C(=S)NCCc3ccccc3)cc2c1`, the “hERG current change (%, negative = inhibition) at 10uM” value was found to be -42%.
With `CCOC(=O)c1c(NC(=O)CSc2nnc(-c3ccncc3)n2Cc2ccco2)sc(C)c1C`, the “hERG current change (%, negative = inhibition) at 10uM” value worked out at -19.3%.
In the case of `CCCC(C)NC(=O)C1CC(=O)N(CCc2ccc(F)cc2)C1` (centres unmarked) it was 9.07%; in that of `O=C(CSc1ccc2c(c1)OCCO2)Nc1ccc(Cl)cn1`, 24.3%.
With `CNCc1ccccc1OCc1ccc(F)cc1.Cl`, the “hERG current change (%, negative = inhibition) at 10uM” value is recorded as -7.08%.
Take `O=C(CN1C(=O)NC2(CCCCCC2)C1=O)NCCc1ccccc1`: the “hERG current change (%, negative = inhibition) at 10uM” value is 1.14%.
The result for `COCc1cc(Sc2cccc(Cl)c2Cl)nc(-c2ccccc2)n1` reads 9.15%; that for `Cc1ccc(CNC(=O)c2ccccc2NC(=O)CN2CCN(C)CC2)cc1`, -59.2%.
For the molecule `COc1ccc(C2c3ccc4ccccc4c3Oc3ncn(Cc4ccco4)c(=N)c32)cc1OC` (centres unmarked), the “hERG current change (%, negative = inhibition) at 10uM” value is -62.9%.
The result for `Cn1c(-c2ccc(Cl)nc2)nc2cc(Cl)ccc21` reads -9.09%; that for `CC(NS(=O)(=O)c1ccccc1)C(c1cccs1)N1CCN(C)CC1` (centres unmarked), 5.5%.
Consider `COCCNC(=O)c1cccc(OC2CCN(Cc3ccc(F)cc3OC)CC2)c1`, for which the “hERG current change (%, negative = inhibition) at 10uM” value turned out to be -23.1%.
In the case of `Cc1ccc2nc(SCC(=O)N/N=C/c3ccco3)cc(C)c2c1`, the “hERG current change (%, negative = inhibition) at 10uM” value was 10.4%.
In the case of `Cc1ccc(S(=O)(=O)N(C)c2ccccc2C(=O)Nc2c(F)cccc2F)cc1`, the “hERG current change (%, negative = inhibition) at 10uM” value is 3.31%.
For the molecule `Oc1ccc(O)c(/C(=N/Nc2ccccc2)c2ccccc2)c1`, the “hERG current change (%, negative = inhibition) at 10uM” value came to 11%.
The result for `CC1(C)CC(=O)C(=Cc2cn(-c3ccccc3)nc2-c2ccccc2)C(=O)C1` reads -24.1%; that for `COc1ccccc1CN1C[C@@H]2C[C@@H](c3cccc(C)c3)N3CCC[C@@]23C1=O`, -37%.
In the case of `O=C(CNC(c1ccccc1)c1ccccc1)Nc1cc([N+](=O)[O-])ccc1Cl` it was 10.7%; in that of `COCCNC(=O)c1cccc(OC2CCN(Cc3cccc(C(C)=O)c3)CC2)c1`, 6.74%.
In the case of `COC(=O)C1=C(C(=O)OC)C(c2ccccc2O)c2sc(=O)[nH]c2S1` (centres unmarked) it was -55.9%.
As for `O=C(CN1CCN(c2ccccc2F)CC1)NCc1ccccc1`, the “hERG current change (%, negative = inhibition) at 10uM” value is -0.288%.
The result for `O=c1n(-c2cccc(Cl)c2)c(=O)n2n1CCC2` reads -6.81%; that for `COc1cc(C)c(Cl)c(C)c1S(=O)(=O)NC1CC(C)(C)NC(C)(C)C1`, 7.91%; that for `COc1ccc(C(=O)C[n+]2cn(C(F)F)c3ccccc32)c(F)c1.[Br-]`, -4.45%.
With `N#CC1=C(N)NC(SCC(=O)Nc2ccc(Br)cc2)=C(C#N)C12CCCCC2`, the “hERG current change (%, negative = inhibition) at 10uM” value is on record as 13.4%.
On to `CCOc1ccccc1N1CCN(C(=O)CCCN2C(=O)c3cccc4cccc(c34)C2=O)CC1`, for which the “hERG current change (%, negative = inhibition) at 10uM” value is listed as -8.72%.
In the case of `Cc1ccc2[nH]c(=O)c(CN(CC3CCCO3)C(=S)Nc3ccccc3)cc2c1` (centres unmarked) it was -8.2%; in that of `O=C(O)c1cccc(Oc2ncnc3sc4c(c23)CCCC4)c1`, 34.5%; in that of `O=C(Nc1ccccc1)Nc1ccccc1-n1ccnc1`, -18.2%.
The result for `CCN1CCC(N2CCN(c3ccc(Cl)cc3)CC2)CC1` reads -18.8%; that for `Cc1ccc(N2C(=O)C(CC(=O)Nc3cccc(F)c3)N(CCc3ccncc3)C2=O)cc1` (centres unmarked), -52.3%.
For `CCOC(=O)C1CCN(C(=O)c2cn(C)c(=O)c3cc(OC)c(OC)cc23)CC1`, the “hERG current change (%, negative = inhibition) at 10uM” value is given as -11.3%.
In the case of `CN(Cc1nccn1C)C(=O)c1ccc(OC2CCN(CCc3ccccc3)CC2)cc1` it was -38.3%; in that of `C=CCOc1ccc(/C=N/NC(=O)C(C)Sc2ccccn2)cc1OCC` (centres unmarked), 20.6%.
The result for `COc1ccccc1NC(=O)/C(C#N)=C/c1ccc(OCCN2CCOCC2)c(OC)c1` reads -6.48%; that for `COC(=O)c1sc(NC(=O)COc2ccc(OC)cc2)nc1C`, 6.37%; that for `Cc1cccnc1NC(=O)Nc1ccc(Cl)cc1`, 9.39%.
In the case of `COc1ccc(N2CCN(C(C)C(=O)N3CC(C)OC(C)C3)CC2)cc1.O=C(O)C(=O)O` (centres unmarked) it was 18%.
For `CC1CCN(c2nc(CN3CCCCC3)nc3scc(-c4ccccc4)c23)CC1`, the “hERG current change (%, negative = inhibition) at 10uM” value was -75.5%.
Regarding `Cc1ccc(S(=O)(=O)N2CCC(C(=O)NC3CC3)CC2)cc1`, the “hERG current change (%, negative = inhibition) at 10uM” value is on record as -5.59%.
Consider `Cc1cc(C)c2oc(C(=O)N3CCN(Cc4ccccc4)CC3)cc(=O)c2c1`, for which the “hERG current change (%, negative = inhibition) at 10uM” value worked out at -42.9%.
In the case of `CCCCc1nc(Cl)c(C#N)c2c1CSC(C)(C)C2` it was -13.1%.
